DAT uptake mod – changed human dopamine transporter uptake under cocaine IC80. B-score at 10 µM. Q01959. LLC-PK1 hDAT cells, [14C]-dopamine uptake with cocaine IC80; actives deviate in either direction. 110,000 tested, 1.3% active. AID 449768;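 active = Z score or B-score, a plate-position-corrected score, falls beyond the plate's 99.7% confidence bounds, in either direction; inactive = both scores lie inside the 99.7% bounds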;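 also: scored against the spread of the other compound wells on the same plate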
PostGolgi yeast – growth inhibition of a yeast mutant, post-Golgi transport screen; post-Golgi transport phenotypic cell assay; inhibition, % at 10 µM; 98,000 tested, 0.9% active;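 also: yeast cells grown in 1536-well plates; yeast grown about 18 h at 30C before absorbance read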
Cav3 T inh – inhibitors of human Cav3.2 T-type calcium channel; Cav3.2-expressing cells, Fluo-4 calcium fluorescence FDSS; active compounds read low; AID 449739; B-score at 10 µM; O95180; 100,000 tested, 4% active;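 active = single-dose well whose peak fluorescence ratio is a statistical outlier from its plate by either plate-standardised score or position-corrected B-score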
PostGolgi ctrl – inhibits growth of the yeast control strain | efflux-deficient yeast background strain, growth absorbance A615, 16 h | inhibition, % at 10 µM | 98,000 tested, 5% active | AID 738
PLAP activator – activators of human placental alkaline phosphatase; P05187; activation fold at 20 µM; purified PLAP enzyme, luminescent substrate read-out; active compounds read high; 96,000 tested, 1.2% active; in the data active = activation fold above about 2
Target sequence (P05187 whole entry, looked up): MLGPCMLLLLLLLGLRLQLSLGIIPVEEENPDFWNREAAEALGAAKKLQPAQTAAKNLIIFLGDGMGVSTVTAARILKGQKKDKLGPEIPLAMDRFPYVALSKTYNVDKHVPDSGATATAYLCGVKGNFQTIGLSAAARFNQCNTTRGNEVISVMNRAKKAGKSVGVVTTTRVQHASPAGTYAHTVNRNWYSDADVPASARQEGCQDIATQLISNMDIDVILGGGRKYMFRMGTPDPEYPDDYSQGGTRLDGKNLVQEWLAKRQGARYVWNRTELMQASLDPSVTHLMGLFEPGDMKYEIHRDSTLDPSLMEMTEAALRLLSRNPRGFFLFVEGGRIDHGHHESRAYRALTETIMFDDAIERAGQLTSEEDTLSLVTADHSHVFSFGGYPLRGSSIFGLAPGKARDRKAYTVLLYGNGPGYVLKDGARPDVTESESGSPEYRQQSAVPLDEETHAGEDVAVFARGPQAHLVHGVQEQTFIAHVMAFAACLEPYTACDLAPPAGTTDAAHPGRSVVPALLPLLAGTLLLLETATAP
* hit, by the source's call; x = not tested or not shown; ! = a repeat was not active. In the library only some 9.6% were active in any assay of this set; here they are far more common. Rule as the data show it, unless noted: active = inhibition above about 30%; inactive = the rest.

SMILES	DAT uptake mod	PostGolgi yeast	Cav3 T inh	PostGolgi ctrl	PLAP activator
CCCCS(=O)(=O)C(=C1Nc2ccccc2N1)S(=O)(=O)CCCC	-1.1	12	0.0014	30*	1.1
COC(=O)Cc1[nH]nc2c1C(c1c[nH]c3ccccc13)C(C#N)=C(N)O2 (stereo not given)	-1.6	24	0.85	8	1
Cc1cc(C)n2nc[n+](C)c2n1	-0.43	24	0.13	1	0.9
CCOC(=O)C1(C)NC(c2ccc(OC)cc2OC)C2C(=O)N(c3cccc(OC)c3)C(=O)C21 (stereo not given)	0.34	-4	x	4	1.4
c1cc2[nH]snc2c2nc(C3CC3)nc12	-0.78	-1	-0.29	0	1
Cc1ccc(C2=NN3C(C(=O)c4ccccc4)Oc4ccccc4C3C2)cc1 (stereo not given)	0.42	12	-7.3*	50*	1.2
O=S(=O)(c1ccccc1)c1cnn2c(C(F)(F)F)cc(-c3ccccc3)nc12	0.41	15	-0.015	1	0.9
CC1=NN(C(N)=S)C(=O)C1N=Nc1c(C)cc(C)cc1C (stereo not given)	0.23	11	-0.056	32*	1.6
CCCCCOC(=O)CC(C(=O)OCCCCC)N1CCCCC1 (stereo not given)	-0.33	x	0.0064	x	x
O=C(CCS(=O)(=O)c1cccc2nsnc12)NC1CCCCCC1	0.58	-21	0.13	5	1
Cc1cc(Nc2cnc3ccccc3n2)n(-c2ccccc2)n1	0.41	5	-4.6*	22	1
Cc1cc(C)nc(SCc2nnc(SCC(=O)Nc3ccc(C)c(C)c3)n2Cc2ccco2)n1	2.6	-8	-8*	17	1.6
Cn1cccc1Cc1nnc(SCC(=O)Nc2ccccc2)n1-c1ccc(F)cc1	-0.28	4	-7.7*	1	1.3
S=c1[nH]ncn1/N=C/c1ccccc1	-0.096	7	0.35	-7	1
CC(C)NC(=O)NC(=O)CSc1nnc(COc2ccccc2F)n1C(C)C1CC2CCC1C2 (stereo not given)	2.6*	2	-2.7	14	1.3
CCC(C)(C)n1nnnc1CN1CCN(C(c2ccccc2)c2ccccc2)CC1	0.78	x	-3.4*	x	x
Cc1cc(C(=O)N(C)CC(=O)Nc2ccccc2C(F)(F)F)c(C)o1	-0.13	-5	-0.084	-1	1.1
COc1ccccc1Nc1nc(NCCCCO)nc(N2CCCC2)n1	0.85	x	-0.37	x	x
CCCN1C(=O)SC(CC(=O)Nc2ccc(Br)cc2)C1=O (stereo not given)	-1.3	11	-3.1	12	1
CCC1=NN=C(c2ccc(F)cc2)C(c2c[nH]c3ccccc23)N1O (stereo not given)	-0.0011	x	-1.6	x	x
CCOc1ccc(N2CC(C(=O)Nc3ccccc3OC)CC2=O)cc1 (stereo not given)	-0.25	-2	-5.1*	3	x
O=C(COC(=O)CCc1ccc(S(=O)(=O)N2CCCCC2)cc1)Nc1ccc2c(c1)OCO2	-0.83	3	-5.5*	2	0.8
CCOC(=O)C(C(=O)Nc1nc2ccccc2s1)C1CCCCC1 (stereo not given)	0.26	18	-7.8*	27	1
CCN(CC)CCN1C(=O)C(=O)/C(=C(/O)c2cnn(-c3ccccc3)c2C)C1c1ccc(C)o1 (stereo not given)	-0.77	3	-0.007	3	1.6
CCN1CCN(Cc2c(C)[nH]c3ccc(OC)cc3c2=O)CC1	x	0	x	20	0.9
SMILES	DAT uptake mod	PostGolgi yeast	Cav3 T inh	PostGolgi ctrl	PLAP activator
CC(=O)NCCC(=O)NCc1ccc(F)cc1	-0.74	-4	-0.28	9	1.1
CCOc1ccc2nc(NC(=O)C3CCCN(S(=O)(=O)c4cccs4)C3)sc2c1 (stereo not given)	-0.34	75*	-1.6	48*	0.9
O=C(O)CCSc1ccc2ccccc2n1	1	1	0.54	44*!	1
COc1ccc(-c2cc(C(F)F)n3ncc(C(=O)N4CCCCC4)c3n2)cc1	2.6*	-2	-2.1	0	1.4
Cc1ccc(C(=O)NC(=S)Nc2cc(-c3nc4ccccc4s3)ccc2C)cc1	x	3	x	4	0.9
Cc1oc(-c2cccc(Cl)c2)nc1CN1CCCC(C(=O)NC(C)c2ccc3c(c2)OCCO3)C1 (stereo not given)	x	-3	x	17	1.8
COc1cc(NC(=O)Cn2nc(Cc3cccnc3)c3ccccc3c2=O)cc(OC)c1OC	0.12	-3	1.6	0	1.6
Cc1cc(C)n2cc(CSc3nnc(-c4ccccc4)o3)nc2n1	0.52	-1	-0.3	7	1.5
COC(=O)C1=C(C)NC(=O)/C1=C\c1cc(C)n(-c2ccccc2C)c1C	0.34	10	0.52	32*	1
COC(=O)c1cc(C#N)c(NCc2ccccc2)nc1C	-0.92	1	0.063	10	1.1
CCOC(=O)C1=C(C)N=C2SC(C)C(=O)N2C1/C=C/c1ccccc1OC (stereo not given)	0.021	-6	-5.2*	8	1.7
O=C(C(NS(=O)(=O)c1cccs1)c1ccccc1)N1CCN(c2ccccc2)CC1 (stereo not given)	2.1	6	-0.073	6	1.5
Cc1ccc(C(C(=O)NC2CCCC2)N(C(=O)Cc2cccs2)c2ccc(C)c(C)c2)o1 (stereo not given)	0.028	-7	-2.3*	3	1.1
CCOCc1nc(N)[nH]c(=O)c1Cc1ccc(OC(C)C)cc1	0.95	x	-0.0036	x	x
COc1cccc(C(=O)CN(C(=O)c2ccc(Cl)c(Cl)c2)N2C(=O)C3CCCCC3C2=O)c1 (stereo not given)	-0.043	2	-0.75	17	1.2
CCOC(=O)c1ccc(NC(=O)C(C)NS(=O)(=O)c2ccc(OC)cc2)cc1 (stereo not given)	0.012	-5	0.12	36*	0.9
CCOC(=O)C1=C(C)NC(=O)NC1c1ccc(N(C)C)cc1 (stereo not given)	0.15	1	x	8	1.1
CCCCOC(=O)CSc1nnc(N)s1	-2.4*	2	1.3	1	0.9
CCOc1ccc2nc(NC(=O)C(CCSC)NS(=O)(=O)c3cccs3)sc2c1 (stereo not given)	-0.58	0	0.3	3	2.4*
Cc1cccc(NC(=S)NC2CC3CCC(C2)N3Cc2ccco2)c1 (stereo not given)	-0.21	-7	1.4	10	1
Cc1[nH]c2ccccc2c1SCc1ccccc1	-2.7*	x	-2.1	x	x
O=C(Nc1cccn(Cc2c(Cl)cccc2Cl)c1=O)c1c(Cl)cccc1Cl	0.73	6	-6.5*	93*	1.1
CCOC(=O)C(C(C)=O)C(c1ccc(OCCC(C)C)cc1)C(C(C)=O)C(=O)OCC (stereo not given)	1.1	x	-2.9	x	x
CCOC(=O)/C(C#N)=C\N(C)C	x	14	x	-3	0.9

Screening results from PubChem BioAssay.
